Screens (PubChem BioAssay)
Hits are enriched below; roughly 19% of the tested compounds scored in any of these assays.
TDP1 inh: TDP1 (human) enzyme inhibition; Q9NUW8; recombinant TDP1, AlphaScreen DNA substrate cleavage; Potency, µM (titrated, usually from 130 µM), inactives show at the top dose activity change, negative = inhibition, usual class: inhibitors; 350,000 tested, 0.28% active; AID 485290; further: potency means the concentration at half of the fitted maximal effect; on the % scale 0 is the no-effect control and ±100 the full control effect; nearly all actives have a fitted effect of over 40% in size
Target sequence (Q9NUW8 whole entry, looked up): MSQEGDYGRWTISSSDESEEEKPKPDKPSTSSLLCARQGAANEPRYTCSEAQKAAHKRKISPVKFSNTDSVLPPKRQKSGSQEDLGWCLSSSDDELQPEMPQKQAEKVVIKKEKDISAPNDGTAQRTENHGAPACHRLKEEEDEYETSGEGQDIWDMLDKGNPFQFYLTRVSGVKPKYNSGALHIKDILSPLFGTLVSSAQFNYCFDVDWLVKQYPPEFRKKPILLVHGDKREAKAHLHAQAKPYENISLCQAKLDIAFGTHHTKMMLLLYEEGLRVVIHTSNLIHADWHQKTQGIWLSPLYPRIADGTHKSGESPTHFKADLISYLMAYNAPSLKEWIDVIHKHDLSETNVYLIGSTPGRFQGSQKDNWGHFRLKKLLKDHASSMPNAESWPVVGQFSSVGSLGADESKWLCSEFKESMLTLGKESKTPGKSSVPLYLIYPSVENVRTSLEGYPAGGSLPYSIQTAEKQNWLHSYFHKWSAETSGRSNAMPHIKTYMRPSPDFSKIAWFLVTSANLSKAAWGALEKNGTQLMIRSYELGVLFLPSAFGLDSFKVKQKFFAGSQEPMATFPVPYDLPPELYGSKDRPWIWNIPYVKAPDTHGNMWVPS
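AlphaScreen read-out: signal falls as enzyme removes the 3' tyrosine-FITC from a 5'-biotinylated DNA oligo (15 nM, 5 min, RT). Enzyme was E. coli-made recombinant Tdp1 at 1 nM, exposed to compound for 15 min beforehand; beads 10 ug/ml, 10 min.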
TGFb inhibitor: blocks TGF-b signaling | HepG2 CAGA-GFP TGF-b/SMAD3 reporter, GFP fluorescence, 18 h; TGF-beta stimulated, 500 pg/mL final | Potency, µM (top dose mostly 46.1 µM), without a hit: at the highest dose activity, negative = inhibition, hits mostly inhibitors | 410,000 tested, 1.2% active; further: potency means the concentration at half of the fitted maximal effect; on the % scale 0 is the no-effect control and ±100 the full control effect; nearly all actives have a fitted effect of over 65% in size
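First, reporter cells (HEPG2 CAGA-GFP) rested 2 h at 37 degrees C. Next, compounds were pinned in and TGF-beta added to 500 pg/mL final. After 18 h, GFP was imaged per cell and summed per well.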
TDP1 cell CPT: growth inhibition of DT40 Tdp1-/-;hTDP1 cells with camptothecin (screen for TDP1 inhibitors); 420,000 tested, 12% active; chicken DT40 Tdp1-/-;hTDP1 cells + 20 nM CPT, ATP luminescence, 48 h; Potency, µM (titrated, usually from 46.2 µM), inactives show top-dose activity change, negative = growth inhibition, usual class: inhibitors; AID 686979; further: potency means the concentration at half of the fitted maximal effect; on the % scale 0 is the no-effect control and ±100 the full control effect; nearly all actives have a fitted effect of over 55% in size
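Chicken DT40 Tdp1-/- cells stably complemented with human TDP1 were seeded at 400 cells/well in medium containing 20 nM camptothecin, exposed to pin-transferred compounds, and grown at 37 °C for at least 48 hr. Viability was read as ATP luminescence.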
HepG2 tox: HepG2 cytotoxicity, counter-screen for TGF-b inhibitors; HepG2 CAGA-GFP viability, ATP luminescence, 18 h; Potency, µM (top dose mostly 46.1 µM), for inactives: at the top dose activity change, negative = cytotoxicity, actives largely listed as cytotoxic; 410,000 tested, 0.76% active; AID 588856; further: potency means the concentration at half of the fitted maximal effect
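HepG2 CAGA-GFP cells (1000/well, DMEM with 1% FBS) received compound, then TGF-beta at 500 pg/mL final, and were incubated 18 hours at 37 degrees C. Viability was read by CellTiter-Glo luminescence. Media-only wells were set as complete cell-killing and DMSO as no toxicity.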
TDP1 cell noCPT: qHTS for Inhibitors of human tyrosyl-DNA phosphodiesterase 1 (TDP1): qHTS in cells in absence of CPT. AID 686978, 2013. DT40 Tdp1-/- hTDP1 cells, no CPT, ATP luminescence, 48 h. 420,000 tested, 15% active. Potency, µM (highest dose often 46.2 µM), for the others: top-dose activity change, negative = growth inhibition, actives largely listed as inhibitors; further: potency means the concentration at half of the fitted maximal effect; on the % scale 0 is the no-effect control and ±100 the full control effect; nearly all actives have a fitted effect of over 55% in size
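Growth of hTDP1-complemented DT40 Tdp1-knockout cells is measured by ATP luminescence after at least 48 hr compound exposure at 37 °C, with DMSO substituting for the 20 nM CPT used in the parallel screen.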
IL1B secr inh: inflammasome signaling inhibition, IL-1 beta readout. THP-1 LPS/ATP IL-1B secretion, AlphaLISA, 16 h; active compounds read low. activity change, % at 57.5 µM. 360,000 tested, 4.7% active. AID 743279; in the data active means activity change below about -50%; inconclusive means mostly about -30% to -49%; further: on the % scale 0 is the no-effect control and ±100 the full control effect
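Secreted IL-1B measured by AlphaLISA bead assay after 16 h compound exposure of THP-1 cells; compounds (final up to 57.5 uM) added 1 h before LPS (250 ng/mL) and ATP (1.25 mM) stimulation; lower signal means less secretion.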
The depositor's hits bear a star; ? = inconclusive; · = not tested or not shown; [ ] = another dose, or the depositor's remark. Unless noted, the call rests on the fitted dose curve; in most records, active means well fitted curve in the direction sought with a large enough effect; inconclusive means small, poorly fitted or top-dose-only effect, or another doubt; inactive means no such curve, though single readings can be large; an effect the other way counts as inactive or inconclusive.

SMILES	TDP1 inh	TGFb inhibitor	TDP1 cell CPT	HepG2 tox	TDP1 cell noCPT	IL1B secr inh
CC(C)c1c(C(=O)N(C)C2CCN(C)CC2)cnn1-c1nccc(-c2ccco2)n1	·	·	10%	·	-10%	·
CNC(=O)c1ccc2nc(CCc3ccccc3)oc2c1	4%	-1%	1%	-17%	-2%	·
O=C(Nc1nnc(-c2ccc3c(c2)CCCC3)o1)c1ccc(Cl)cc1Cl	12%	?	13µM*	-4%	?	0
CC(=O)Nc1ccc(Nc2nc(-c3sc(C)nc3C)cs2)cc1	8%	-23%	16µM*	-18%	?	-50*
O=C(NCc1cccc(Cl)c1)C1Cc2c(-c3cccc(F)c3)ccnc2O1 (stereo not drawn)	·	-2%	21µM*	-23%	26µM*	-10
CCc1ccc(CCC(=O)Nc2ccc(OC)cc2)o1	7%[56.1 µM]	3%	-14%	-35%	-25%	12
O=[N+]([O-])c1ccc(NN=Cc2ccc3c(c2)OCO3)nc1	·	-2%	-4%	0%	?	-16
O=c1ccc(S(=O)(=O)N2CCCC2)cn1Cc1ccc(Cl)cc1Cl	-5%	?	21µM*	-15%	12µM*	-4
CC(C)(Cc1cc(CC(C)(C)C(=O)O)cc(C(C)(C)C)c1)C(=O)O	·	?	-3%	2%	2%	43
O=C(COc1ccc2cc(Br)ccc2c1Br)N1CCOCC1	2%	0%	-53%	-18%	?	-77*
CCOC(=O)c1cc(C#N)c(Oc2ccccc2OC)nc1-c1ccccc1	0%	-21%	?	-36%	23µM*	-1
O=C(CSc1ncc(S(=O)(=O)c2ccc(Cl)cc2)c(=O)[nH]1)Nc1ccc2c(c1)OCCO2	1%	2%	·	-28%	·	·
OC1(c2cccnc2)CCN(Cc2ccc3c(c2)CN(Cc2ccsc2)CCO3)CC1	·	·	9%[9.04 µM]	·	-23%	·
CCCCNC(=O)c1c(-c2ccccc2)c(-c2ccccc2)nn(C)c1=O	-2%	0%	?	4%	?	·
O=C(Nc1ccc(Cl)cc1C(=O)Nc1ccc(Br)cn1)c1ccco1	1%	5%	?	-22%	?	-18
CCN(CC)S(=O)(=O)c1ccc(NCCc2ccccn2)nc1	0%	-4%	1%	0%	-8%	22
COc1ccc(NC(=O)CSc2nc3nc(C)c(Cc4ccc(C)cc4)c(C)n3n2)cc1OC	8%	9%	?	-23%	?	·
CC1CCCN(S(=O)(=O)c2ccc(NC(=O)Cn3nnc(-c4ccccc4F)n3)cc2)C1 (stereo not drawn)	11%	?	?	0%	23µM*	-3
O=C(Nc1ccc(S(=O)(=O)N2CCCC2)cc1)c1ccc(CN2CCc3ccccc3C2)cc1	-3%	?	8.2µM*	-31%	4.1µM*	-2
COCCCNc1nc2c(-c3cccc(Br)c3)nnn2c2ccccc12	-9%	-26%	?	-6%	?	·
CCn1c(Cc2cccs2)nnc1SCC(=O)NC(C)(C)C	7%	2%	16%	-4%	-6%	6
CCOC(=O)c1ccc(S(=O)(=O)N2CC(=O)Nc3ccccc32)cc1	-18%	-17%	18µM*	-10%	18µM*	17
CN1CCC(Oc2ccccc2Sc2ccc(C(F)(F)F)cc2)CC1	5%	9%	?	-23%	?	16
Cc1cccn2c(=O)c(C(=O)N3CCN(c4ccc(Cl)cc4)CC3)cnc12	4%	-21%	?	-36%	?	·
C[N+]1(CC(=O)c2ccc3c(c2)CCCC3)CCOCC1	·	2%	6%	-12%	-20%	·
SMILES	TDP1 inh	TGFb inhibitor	TDP1 cell CPT	HepG2 tox	TDP1 cell noCPT	IL1B secr inh
CCc1nc2ccc(C(=O)NCc3ccc(SC)cc3)cc2nc1CC	2%	-4%	?	-11%	?	·
COc1ccc(Br)cc1CNC(=O)Cn1nc(C)n2c(cc3cc(F)ccc32)c1=O	-4%	-1%	?	0%	?	·
COc1ccccc1NC(=O)CSc1n[nH]c(-c2ccccn2)n1	·	8%	?	-34%	15µM*	108
Cn1c(/C=C/c2cccc(Br)c2)nc2ccccc2c1=O	·	-25%	29µM*	0%	?	4
CN(C)c1nc(C(=O)NN)nc(N(C)C)n1	9%	-2%	2%	7%	-2%	-8
COC(=O)c1ccccc1NC(=O)CCCOc1cc(=O)n(C)c2ccccc12	·	2%	?	-25%	?	26
CCc1ccc(S(=O)(=O)c2cnc3ccc(OC)cc3c2N2CCCC(C)C2)cc1 (stereo not drawn)	0%	-7%	16µM*	-40%	?	·
O=C(COC(=O)Cc1ccccc1F)Nc1ccc(F)cc1F	0%	1%	-10%	3.5µM*	-5%	-1
COC(=O)C1=C(C)N(Cc2ccccc2)C(=O)N[C@H]1c1ccco1	18%[12.3 µM]	1%	-11%	1%	1%	23
ON=C1c2cc(OCCN3CCCCC3)ccc2-c2ccc(OCCN3CCCCC3)cc21	-9%	?	7.3µM*	-53%	8.2µM*	-97*
CCS(=O)(=O)N1CC(=O)N(c2cccc(Cl)c2)C(C)(C(=O)NC2CCCCCC2)C1 (stereo not drawn)	3%	?	-17%	-17%	6%	·
COc1cc(/C=N/NC(=O)C23CC4CC(CC(C4)C2)C3)cc(Br)c1O	-3%	17%	22%	21%	-30%	19
C/C(=N\NC(=S)NC(C)C)c1ccc(-n2ccnc2)cc1	7%	-26%	3.3µM*	1%	4.1µM*	-17
O=C(CCNC(=O)C1CCN(S(=O)(=O)c2ccccc2)CC1)NCCc1cccc(F)c1	2%	26%	?	-4%	26µM*	0
CC1NC(=O)NC1CCCCCC(=O)NCCc1ccccc1 (stereo not drawn)	13%	25%	-7%	7%	-9%	-96*
COc1ncc2nc(CCc3ccccc3)c(=O)n(Cc3ccc(F)cc3)c2n1	·	·	?	·	23µM*	·
